Laboratory results reported in the supplement of paper PMC10338343.
± gives the standard deviation.

What follows are sequences tested on MILI (PIWIL2) piRISC loaded with L1MC piRNA (26 nt) (assay: pre-steady-state target cleavage rate (min^-1); guide: L1MC piRNA 5'p-UAACUAAAUACUAUGCAAGCUGUAGG; MIWI and MILI are mouse PIWI proteins and EfPiwi is from a freshwater sponge; tags in brackets are library labels; higher = faster piRNA-guided slicing of the target). Details: auxiliary factor: 500 nM mouse GTSF1.
Summary of the method: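 Reactions were run for 0–8 or 0–960 min at 33 °C in HEPES–potassium acetate buffer, combining 1 nM active affinity-purified piRISC with one synthetic guide, […] transcribed, DNA-blocked target RNA library and, in some cases, 500 nM GTSF1 partner protein. Sequencing of uncleaved targets followed, with normalisation to depth and to weakly complementary targets. Three trials were pooled, k3 was capped at 0.0001 min^-1, and the pre-steady-state cleavage rate was taken from a burst-and-steady-state fit.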
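Note: 1 nM active piRISC with 0.1 nM target library at 33 °C single turnover.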

| Sequence | pre-steady-state target cleavage rate |
| --- | --- |
| UCCUGGUACAGCUUCGCAUAGUAUUUAGUUA | 0.274 ± 0.021 |
| UCCUGGACCAGCUUGCAUAGUAUUUAGUUA | 0.246 ± 0.02 |
| UCCUGCUACAGCUUCCAAAGUAUUUAGUUA | 0.112 ± 0.015 |
| UCCUGGUACAGCUUGCAUAGUAUUAAGUUA | 0.252 ± 0.041 |
| UCCUGCUACUGCUUGCAUUGUAUUUAGUUA | 0.211 ± 0.018 |
| UCCUCCUACAGUCUUGCAUAGUAUUUAGUUA | 0.252 ± 0.018 |
| UCCUGGAUGAGCUUGCAUACUAUUUAGUUA | 0.0499 ± 0.0093 |
| UCCUCCUACAGCUAGCAUAGUAUUUAGUUA | 0.27 ± 0.019 |
| UCCUGCUACAGCUUGCAUAGUAAUUUAGUUA | 0.233 ± 0.023 |
| UCCUCCUACAGCAUGCAUAGUUUUUAGUUA | 0.0554 ± 0.01 |
| UCCUGCUACAGCUUGCGUAGUAUUUAGUUA | 0.206 ± 0.014 |
| UCCUGGAUGAUCUUGCAUAGUAUUUAGUUA | 0.145 ± 0.016 |
| UCCUGCUACAGCUUGCAUAGUAUUUAGUUG [g2:g25:cont:t1G] | 0.145 ± 0.013 |
| UCCUCCUACAGCUCGCAUAGUAUUUAGUUA | 0.288 ± 0.019 |
| UCCUGGAUGAUGCUUGCAUAGUAUUUAGUUA | 0.228 ± 0.023 |
| UCCUGCUACAGGUUGCUUAGUAUUUAGUUA | 0.227 ± 0.012 |
| UCCUGGAACAUCUUGCAUAGUAUUUAGUUA | 0.244 ± 0.013 |
| UCCUCCAACAGCUUGCAUAGUAUAUAGUUA | 0.234 ± 0.027 |
| UCCUGGUACUAGCUUGCAUAGUAUUUAGUUA | 0.068 ± 0.021 |
| UCCUGGAUGAGCUUGCAUAGUAUUUAGUUU [g2:g21:cont:t1U] | 0.226 ± 0.011 |
| UCCUGGAACAGGUUGCUUAGUAUUUAGUUA | 0.253 ± 0.015 |
| UCCUGGAAGAGCUUGCAUACUAUUUAGUUA | 0.0778 ± 0.014 |
| UCCUGGAUCAGCUUGCUUAGUAUUUAGUUA | 0.248 ± 0.019 |
